The values that follow come from the supplement of paper PMC9262897, “Low-cost anti-mycobacterial drug discovery using engineered E. coli” (Nature Communications, 2022).

Where a name gives a salt, the structure may show the parent alone. ± gives the standard deviation of the averaged measurements.

The first test deals with E. coli TESEC Mtb DapB. The test can be described thus: growth (OD600 after 10 h); higher = more growth (less inhibition). The settings on record: arabinose induction (level): High; compound 0.1 mM; raw OD600 reference: median of DMSO wells […], cell-free background 0.041. How it is done: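 TESEC E. coli strains in which the native enzyme is deleted and replaced by arabinose-inducible Mtb Asd, DapB, CysH or TrpD, each grown in its selective medium. Strains were screened against the Prestwick library at 0.1 mM and 1% DMSO in 384-well format at low and high arabinose induction. Growth is read as OD600 after 10 h in triplicate.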
`OCCN1CCN(CCCN2c3ccccc3C=Cc3ccccc32)CC1` [Opipramol dihydrochloride] returned a growth of 0.199 ± 0.027.
Still for that read-out and setting: the same measure for `CC(C)(C)NC[C@H](O)COc1nsnc1N1CCOCC1` [Timolol maleate salt]: 0.206 ± 0.016; for `COCCOC(=O)C1=C(C)NC(C)=C(C(=O)OC(C)C)C1c1cccc([N+](=O)[O-])c1` (stereo not given) [Nimodipine]: 0.169 ± 0.016.
On the same count and under the same terms, the same measure for `CN(Cc1cc(Br)cc(Br)c1N)C1CCCCC1` [Bromhexine hydrochloride]: 0.04827 ± 0.00047; for `Nc1c(Br)cc(Br)cc1CN[C@H]1CC[C@H](O)CC1` [Ambroxol hydrochloride]: 0.204 ± 0.015; for `C[C@H](CS)C(=O)N1CCC[C@H]1C(=O)O` [Captopril]: 0.187 ± 0.019.
Turning to `CN(C)CC/C=C1/c2ccccc2Sc2ccc(Cl)cc21` [Chlorprothixene hydrochloride], the growth was 0.0467 ± 0.00076.
Same read-out and setting: the figure for `O=C1NCCN1c1ncc([N+](=O)[O-])s1` [Niridazole] is 0.161 ± 0.015; for `CN(C)C/C=C(/c1ccc(Br)cc1)c1cccnc1` [Zimelidine dihydrochloride monohydrate] it is 0.168 ± 0.0086.
Consider `CCCCC(=O)N(Cc1ccc(-c2ccccc2-c2nnn[nH]2)cc1)[C@H](C(=O)O)C(C)C` [Valsartan], for which the growth came out at 0.211 ± 0.011.
`Cc1cc(O)c(C(=O)N[C@@H](C(=O)N[C@@H]2C(=O)N3C(C(=O)O)=C(CSc4nnnn4C)CS[C@H]23)c2ccc(O)cc2)cn1` [Cefpiramide]: the growth is 0.214 ± 0.007.
On the same count and under the same terms, the figure for `CCn1cc(C(=O)O)c(=O)c2cc(F)c(N3CCNCC3)cc21` [Norfloxacin] is 0.0581 ± 0.00065; for `CCCCC[C@H](O)/C=C/[C@H]1[C@H](O)CC(=O)[C@@H]1CCCCCCC(=O)O` [Alprostadil] it is 0.154 ± 0.008; for `CC[N+](CC)(CC)CCOc1cccc(OCC[N+](CC)(CC)CC)c1OCC[N+](CC)(CC)CC` [Gallamine triethiodide] it is 0.19 ± 0.011.
Same read-out and setting: the figure for `Nc1nc(=S)c2ncn([C@@H]3O[C@H](CO)[C@@H](O)[C@H]3O)c2[nH]1` [Thioguanosine] is 0.174 ± 0.011; for `COc1ccc(-c2cc(=O)c3c(O)cc(O[C@@H]4O[C@H](CO[C@@H]5O[C@@H](C)[C@H](O)[C@@H](O)[C@H]5O)[C@@H](O)[C@H](O)[C@H]4O)cc3o2)cc1O` [Diosmin] it is 0.225 ± 0.016.
Still for that read-out and setting: the same measure for `CCC(=O)[C@@]1(C)[C@H](C)C[C@H]2[C@@H]3CCC4=CC(=O)C=C[C@]4(C)[C@H]3[C@@H](O)C[C@@]21C` [Rimexolone]: 0.197 ± 0.0062; for `CCCc1nc2c(C)cc(-c3nc4ccccc4n3C)cc2n1Cc1ccc(-c2ccccc2C(=O)O)cc1` [Telmisartan]: 0.273 ± 0.0084; for `Cc1cc2cc3c(C)cc(=O)oc3c(C)c2o1` [Trioxsalen]: 0.231 ± 0.032.
Consider `Cn1c(=O)c2c(ncn2CC2OCCO2)n(C)c1=O` [Doxofylline], for which the growth stood at 0.1957 ± 0.00055.

Still in this test, the particulars now being: arabinose induction (level): Low; compound 0.1 mM; raw OD600 reference: median of DMSO wells 0.227, cell-free background 0.041.
Consider `OCCN1CCN(CCCN2c3ccccc3C=Cc3ccccc32)CC1` [Opipramol dihydrochloride], for which the growth was 0.218 ± 0.04.
On the same count and under the same terms, the same measure for `CC(C)(C)NC[C@H](O)COc1nsnc1N1CCOCC1` [Timolol maleate salt]: 0.258 ± 0.018; for `COCCOC(=O)C1=C(C)NC(C)=C(C(=O)OC(C)C)C1c1cccc([N+](=O)[O-])c1` (stereo not given) [Nimodipine]: 0.197 ± 0.037.
Same read-out and setting: the figure for `CN(Cc1cc(Br)cc(Br)c1N)C1CCCCC1` [Bromhexine hydrochloride] is 0.0644 ± 0.0038; for `Nc1c(Br)cc(Br)cc1CN[C@H]1CC[C@H](O)CC1` [Ambroxol hydrochloride] it is 0.221 ± 0.029.
The same measure, in the same setting: the same measure for `C[C@H](CS)C(=O)N1CCC[C@H]1C(=O)O` [Captopril]: 0.21 ± 0.027; for `CN(C)CC/C=C1/c2ccccc2Sc2ccc(Cl)cc21` [Chlorprothixene hydrochloride]: 0.0463 ± 0.00046; for `O=C1NCCN1c1ncc([N+](=O)[O-])s1` [Niridazole]: 0.177 ± 0.022.
Compound `CN(C)C/C=C(/c1ccc(Br)cc1)c1cccnc1` [Zimelidine dihydrochloride monohydrate] came in with a growth of 0.261 ± 0.12.
Consider `CCCCC(=O)N(Cc1ccc(-c2ccccc2-c2nnn[nH]2)cc1)[C@H](C(=O)O)C(C)C` [Valsartan], for which the growth worked out at 0.257 ± 0.03.
Same read-out and setting: the figure for `Cc1cc(O)c(C(=O)N[C@@H](C(=O)N[C@@H]2C(=O)N3C(C(=O)O)=C(CSc4nnnn4C)CS[C@H]23)c2ccc(O)cc2)cn1` [Cefpiramide] is 0.239 ± 0.035; for `CCn1cc(C(=O)O)c(=O)c2cc(F)c(N3CCNCC3)cc21` [Norfloxacin] it is 0.0745 ± 0.015.
The same measure, in the same setting: the same measure for `CCCCC[C@H](O)/C=C/[C@H]1[C@H](O)CC(=O)[C@@H]1CCCCCCC(=O)O` [Alprostadil]: 0.177 ± 0.032; for `CC[N+](CC)(CC)CCOc1cccc(OCC[N+](CC)(CC)CC)c1OCC[N+](CC)(CC)CC` [Gallamine triethiodide]: 0.251 ± 0.037.
As for `Nc1nc(=S)c2ncn([C@@H]3O[C@H](CO)[C@@H](O)[C@H]3O)c2[nH]1` [Thioguanosine], the growth was determined as 0.115 ± 0.032.
Same read-out and setting: the figure for `COc1ccc(-c2cc(=O)c3c(O)cc(O[C@@H]4O[C@H](CO[C@@H]5O[C@@H](C)[C@H](O)[C@@H](O)[C@H]5O)[C@@H](O)[C@H](O)[C@H]4O)cc3o2)cc1O` [Diosmin] is 0.243 ± 0.017.
Compound `CCC(=O)[C@@]1(C)[C@H](C)C[C@H]2[C@@H]3CCC4=CC(=O)C=C[C@]4(C)[C@H]3[C@@H](O)C[C@@]21C` [Rimexolone] had a growth of 0.209 ± 0.026.
On the same count and under the same terms, the figure for `CCCc1nc2c(C)cc(-c3nc4ccccc4n3C)cc2n1Cc1ccc(-c2ccccc2C(=O)O)cc1` [Telmisartan] is 0.307 ± 0.039; for `Cc1cc2cc3c(C)cc(=O)oc3c(C)c2o1` [Trioxsalen] it is 0.237 ± 0.012; for `Cn1c(=O)c2c(ncn2CC2OCCO2)n(C)c1=O` [Doxofylline] it is 0.238 ± 0.0011.
